Consider 90 compounds from PubChem BioAssay AID588489 (Sanford-Burnham Center for Chemical Genomics, 2011).

Screen size: about 360,000 compounds; about 1,300 (0.36%) were called active. The list comes from a sample in which actives are over-represented; it also holds similar structures and randomly drawn compounds. A number with no mark means an inactive call. Rule as the data show it: active = inhibition above about 35% (passing the limit was not always enough); inactive = the rest.

Chain of Polyadenylate-binding protein 1 (Homo sapiens) (P11940 whole entry, looked up): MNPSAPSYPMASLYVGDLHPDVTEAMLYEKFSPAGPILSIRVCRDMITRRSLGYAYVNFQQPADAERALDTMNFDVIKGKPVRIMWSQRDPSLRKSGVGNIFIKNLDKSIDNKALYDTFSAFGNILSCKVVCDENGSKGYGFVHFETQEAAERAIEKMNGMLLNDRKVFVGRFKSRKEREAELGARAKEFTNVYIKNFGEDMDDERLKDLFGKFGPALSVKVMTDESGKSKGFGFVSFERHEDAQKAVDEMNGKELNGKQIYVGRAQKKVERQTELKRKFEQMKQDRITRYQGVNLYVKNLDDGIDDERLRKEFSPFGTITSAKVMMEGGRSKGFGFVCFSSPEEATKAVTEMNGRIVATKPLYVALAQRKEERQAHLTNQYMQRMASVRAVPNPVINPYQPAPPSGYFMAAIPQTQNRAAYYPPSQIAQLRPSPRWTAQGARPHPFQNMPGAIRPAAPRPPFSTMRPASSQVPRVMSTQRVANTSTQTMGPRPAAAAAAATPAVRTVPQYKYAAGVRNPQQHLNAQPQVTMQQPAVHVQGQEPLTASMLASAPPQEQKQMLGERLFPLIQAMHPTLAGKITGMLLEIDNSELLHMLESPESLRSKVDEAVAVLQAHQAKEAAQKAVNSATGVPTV

This test addresses Polyadenylate-binding protein 1 (Homo sapiens) (UniProt P11940). Nature of the test: PAM2 peptide displacement from PABP1 MLLE – biochemical, fluorescence polarization, FITC-PAM2, GST-MLLE, primary screen (AID 588489).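 Also: plate controls were DMSO wells with GST-MLLE for no effect and wells lacking GST-MLLE protein for full effect.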 Particulars: at 20 µM, active compounds read high.
With `CCOC(=O)C1CCCN(S(=O)(=O)c2ccc3c(c2)C(C)(C)C(=O)N3C)C1` (stereo not given), the inhibition was 0.52%.

For the compound `COc1ccccc1-n1c(SCC(=O)Nc2ccc(Cl)cc2)nc(O)c(Cc2ccccc2)c1=O`, the inhibition is 18.6%.

For `O=C1CCCC(O)=C1N=Nc1ccc(S(=O)(=O)N2CCOCC2)cc1`, the inhibition is 8.62%.

As for `CCN(CC)S(=O)(=O)c1ccc(N2CCOCC2)c(NC(=O)C(C)Oc2ccc(F)cc2)c1` (stereo not given), the inhibition was 3.55%.

Take `O=C(CSc1ccccc1)Nc1cc(Cl)ccc1Oc1ccccc1`: the inhibition is 6.51%.

As to `CC(=O)Nc1ccc(S(=O)(=O)Oc2ccc(Br)cc2C(=S)N2CCOCC2)cc1`, the inhibition is 5.89%.

Take `Cn1cnnc1SCc1nnc(-c2ccccc2Br)o1`: the inhibition was -6.49%.

With `Cc1cccc(NC(=O)COC(=O)CCc2ccccc2)c1C`, the inhibition was -0.48%.

With `CCc1cc2cc(OC)ccc2nc1SCC(=O)Nc1cc(OC)c(OC)cc1C(=O)O`, the inhibition was 19.2%.

On to `Cc1ccc(OCC(=O)Nc2ccccc2C(=O)NC2CC2)cc1C`, for which the inhibition is 8.8%.

For the compound `CCCCn1c(SCC(=O)NCCc2ccc(OC)c(OC)c2)nc2c1c(=O)n(C)c(=O)n2C`, the inhibition was 4.31%.

For the compound `COc1ccccc1/C=C1\SC(=O)N(CCC(=O)N(C)C2CCS(=O)(=O)C2)C1=O` (stereo not given), the inhibition is 15.8%.

In the case of `Cc1cccc(NC(=O)NC(=S)NC(=O)c2ccccc2)c1`, the inhibition was 41.9% (active).

Turning to `NS(=O)(=O)c1ccc(CCNC(=O)c2ccc([N+](=O)[O-])cc2[N+](=O)[O-])cc1`, the inhibition was 5.05%.

`Cc1nc(N2CCCC2C(=O)O)c2oc3ccccc3c2n1` (stereo not given): the inhibition was 2.41%.

Consider `CC1=C(C(=O)Nc2ccc(Cl)cc2)C(c2ccco2)NC(=O)N1` (stereo not given), for which the inhibition is -4.08%.

Turning to `CC(C)c1cc(C(=O)N/N=C/c2ccoc2)c(O)c(C(C)C)c1`, the inhibition is -7.21%.

Take `CC1COc2ccccc2N1C(=O)c1ccc(F)cc1` (stereo not given): the inhibition was -13.6%.

Consider `COC(=O)c1c(C)oc2ccc(N(C(=O)Oc3ccccc3)S(=O)(=O)c3ccccc3)cc12`, for which the inhibition is 9.28%.

In the case of `CCOC(=O)N1CCN(C(=O)C2CCN(c3ncnc4c3sc3cccc(F)c34)CC2)CC1`, the inhibition was -13.7%.

Consider `COc1cc(/C=C/C(=O)OCC(=O)NCCCc2ccccc2)ccc1O`, for which the inhibition was 7.53%.

`Cc1cccc(OCCNC(=S)NC(=O)c2cccnc2)c1`: the inhibition was 22%.

For `CC(NC(=S)Nc1ccc(OC(F)F)cc1)c1ccc(F)cc1` (stereo not given), the inhibition was -13.4%.

As for `CC(=O)N(c1ccc2oc(=O)sc2c1)S(=O)(=O)c1ccc(C)cc1`, the inhibition is 41.1% (active).

Take `COc1ccccc1C(=O)NC(=S)Nc1ccccc1N1CCCCC1`: the inhibition was 14.7%.

`Cc1ccc(C2CCN(C(=S)Nc3cccc(Cl)c3)C2)cc1` (stereo not given): the inhibition was -122%.

For the compound `Cc1ccc(C(=O)N/N=C\c2cc(Br)c(Br)o2)cn1`, the inhibition is 69.9% (active).

With `Nc1cccc2c1C(=O)N(Cc1nnc(-c3ccccc3Br)o1)C2=O`, the inhibition was 41.2% (active).

On to `O=S(=O)(c1cccc(Cn2nnc(-c3ccc(F)cc3)n2)c1)N1CCOCC1`, for which the inhibition was -5.3%.

As to `O=C(Cc1ccc(F)cc1)N1CCN=C1SCc1cccc([N+](=O)[O-])c1`, the inhibition is -6.14%.

For `O=S(=O)(Oc1ccccc1C(=S)N1CCOCC1)c1ccc(Cl)cc1`, the inhibition was 44.5% (active).

Regarding `CC(C)(C)OC(=O)N/N=C/c1ccc(C(=O)O)cc1`, the inhibition is -10.6%.

In the case of `Cc1cccc(N(C(=O)Cc2cccs2)C(C(=O)NC2CCCC2)c2ccsc2)c1` (stereo not given), the inhibition was -14.8%.

On to `O=C(c1ccc(Cn2cc([N+](=O)[O-])cn2)o1)N1CCCC1`, for which the inhibition was -7%.

As for `CCOC(=O)c1sc(=S)n(-c2cccc(OC)c2)c1N`, the inhibition was 40.5% (active).

On to `COc1ccc(C(C#N)Nc2ccc(C)cc2)cc1` (stereo not given), for which the inhibition is -0.36%.

`CN1OC[C@@H]2CN(S(=O)(=O)c3cccc(C(F)(F)F)c3)[C@H](c3ccc(-c4cc5ccccc5o4)cc3)C[C@@H]21`: the inhibition was -4.18%.

On to `COc1ccc(C(CNCC(=O)Nc2ccccc2F)N(C)C)cc1` (stereo not given), for which the inhibition was 4.22%.

For the compound `N#Cc1ccc(C2=CC(=O)C[C@H](c3ccc(Cl)cc3)C2)cc1`, the inhibition is 6.39%.

As to `COCCN(C(=O)c1ccccc1F)c1c(N)n(Cc2ccccc2)c(=O)[nH]c1=O`, the inhibition is -9.82%.

Turning to `COc1ccc(OC)c(C2N(c3ccccn3)C(=O)C3CCCN32)c1` (stereo not given), the inhibition was -4.22%.

For the compound `CC(C)N(Cc1nnc(-c2ccccc2Br)o1)C(=O)c1cc(Cl)nc2ccccc12`, the inhibition was -1.33%.

On to `C=CC1=C(C(=O)O)N2C(=O)[C@@H](NC(=O)/C(=N/OCC(=O)O)c3csc(N)n3)[C@H]2SC1`, for which the inhibition was 30.8%.

Take `Cc1ccc(N/N=C2\COC(C)(C)CC2=O)cc1`: the inhibition was -0.27%.

On to `Cc1ccccc1NC(=O)CSC1=NCCN1`, for which the inhibition is 16%.

Take `CC[N+]1(CC)CC2=Cc3ccccc3CC2C1` (stereo not given): the inhibition was -5.91%.

Turning to `Cc1ccc(C)c(NC(=S)NNC(=S)Nc2ccc(C(C)C)cc2)c1`, the inhibition was 30.8%.

`NNC(=O)CNC(c1ccccc1)c1cc(Cl)ccc1NC(=O)c1ccccc1` (stereo not given): the inhibition is -2.37%.

Regarding `Cc1n[nH]c(=O)c2c(NC(=O)CSc3ccccc3F)oc(C)c12`, the inhibition is 25.1%.

For `Cc1cccc(CC(=O)N2CCN=C2SCc2ccc([N+](=O)[O-])cc2)c1`, the inhibition was 40.2% (active).

For the compound `O=C1N=C2SCCN2/C1=C\c1c(Cl)cccc1Cl`, the inhibition was 38.4% (active).

For `Nc1ccc2nc3c(=O)[nH]c(=S)[nH]c3nc2c1`, the inhibition is 177%.

As to `CC12CCC(C(=O)N3CCN(c4ncccn4)CC3)(c3nc4ccccc4nc31)C2(C)C` (stereo not given), the inhibition was 14.9%.

With `CCOC(=O)c1c(NC(=O)C2(C)Cc3ccccc3C(=O)O2)sc2c1CCCC2` (stereo not given), the inhibition was 38.6% (active).

With `CC1(C(=O)NS(=O)(=O)Cc2cccc(Cl)c2)CCN1C(=O)Cc1ccccc1` (stereo not given), the inhibition is -3.36%.

`CCOCc1nnc(NC(=O)CCC2CCCCC2)s1`: the inhibition is -2.53%.

In the case of `CC(=O)Nc1ccc(SCC(=O)NC(=O)c2ccc(Cl)cc2)cc1`, the inhibition is 15.4%.

With `Cc1cc(Cl)ccc1C(=O)C1CCCN(C(=O)CCN2CCCO2)C1` (stereo not given), the inhibition was -4.82%.

As for `CCC(=O)NNc1cc(=O)c2c(=O)n(C)c(=O)n(C)c2[nH]1`, the inhibition is -6.2%.

As for `CCn1c(CNC(=O)c2ccc(OC)c(OC)c2)nnc1SCC(=O)Nc1ccccc1`, the inhibition is -12%.

In the case of `COCCn1c(N)c(N(Cc2ccccc2)C(=O)C2CCCCC2)c(=O)[nH]c1=O`, the inhibition was -2.43%.

With `Cc1cc2cc(CNC(=O)c3ccc(S(=O)(=O)N4CCOCC4)cc3)ccc2[nH]1`, the inhibition is 45.1% (active).

As for `O=C(Nc1ccccc1)c1ccccc1Br`, the inhibition is -11.2%.

Take `COc1ccc(Br)cc1C(=O)NC(=S)Nc1cc(-c2nc3ccccc3[nH]2)ccc1C`: the inhibition was 43.3% (active).

With `CCOC(=O)N1CCN(C(c2cccnc2)c2ccc3cccnc3c2O)CC1` (stereo not given), the inhibition was 37.9% (active).

With `Cc1ccc(NC(=S)Nc2ccc(F)cc2)cc1`, the inhibition was 37.8% (active).

Regarding `O=C(NCc1cn2ccsc2n1)Nc1cccc(Cl)c1`, the inhibition is -5.66%.

`CCOc1ccccc1N1C(=O)CC(Sc2nccc(C)n2)C1=O` (stereo not given): the inhibition is 20.7%.

Regarding `CCOC(=O)C1=C(CSc2nnnn2C)N(C)C(=O)NC1c1ccccc1` (stereo not given), the inhibition is -3.23%.

For the compound `O=C(CSc1ccsc1[N+](=O)[O-])N1CCCCC1`, the inhibition is -4.37%.

Regarding `Cc1ccc(C2SCC(=O)N2c2ccccc2)cc1` (stereo not given), the inhibition is 48.1% (active).

For the compound `CCCCC(=O)NC(c1ccc(OC)c(OC)c1)c1ccc2cccnc2c1O` (stereo not given), the inhibition is 5.41%.

With `O=C(Cc1ccc(Br)cc1)N1CCN(c2ccccn2)CC1`, the inhibition was 61.7% (active).

With `CCOc1cc(C(=S)N2CCOCC2)ccc1OS(=O)(=O)c1ccc(Br)cc1`, the inhibition was 8.34%.

On to `COc1cc2c(cc1NC(=O)COC(=O)/C=C/c1ccccc1)oc1ccccc12`, for which the inhibition was 11%.

In the case of `COc1ccc(S(=O)(=O)N2CCSCC2)cc1`, the inhibition is 2.01%.

As to `Cc1sc2ncn(CC(=O)NCCCC(=O)NCc3ccc(F)cc3)c(=O)c2c1C`, the inhibition was -10.9%.

Regarding `COc1ccc(-c2nc(CS(=O)CC(=O)NCc3cccnc3)c(C)o2)cc1OC` (stereo not given), the inhibition was 23.2%.

For `Cc1cccc(-n2c(N)c(C(=O)N3CCN(C)CC3)sc2=S)c1`, the inhibition is 3.33%.

For `CCN1C(=O)[C@H]2[C@@H](c3ccc(-c4ccc(OC)cc4)cc3)N[C@@](Cc3ccccc3)(C(=O)OC)[C@H]2C1=O`, the inhibition is -0.71%.

On to `CCOc1cc(C(=S)N2CCOCC2)ccc1O`, for which the inhibition was 20.9%.

In the case of `COC(=O)C1=C(Nc2ccc(C)cc2)C=C(C)C(C(=O)OC)C1c1ccc(F)cc1` (stereo not given), the inhibition was -12%.

For the compound `O=C(NC1(C(F)(F)F)N=C2SCCN2C1=O)c1ccco1` (stereo not given), the inhibition is 35.9%.

Regarding `O=C(NCCC1CCCCN1S(=O)(=O)c1ccccc1)C(=O)NCC1CCCO1` (stereo not given), the inhibition is 1.52%.

For `CCCCOC(=O)CNc1nnc(SCC(=O)OCC)[nH]c1=O`, the inhibition was 38.4% (active).

For `COc1cccc(-n2c(=S)sc3c(=O)n(-c4ccccc4C)c(SCC(=O)O)nc32)c1`, the inhibition is -10.4%.

On to `CC(C)(C)n1nc2c(c1NC(=O)c1cc3ccccc3o1)CSC2`, for which the inhibition is 47.2% (active).

Consider `CC(=O)Nc1ccc(S(=O)(=O)N2CCN(c3ccc([N+](=O)[O-])c(NCCN4CCOCC4)c3)CC2)cc1`, for which the inhibition was -9.63%.

With `CNc1nccc(-c2ccc(Cl)cc2)c1C#N`, the inhibition is 11.5%.

As to `FC(F)(F)C1CCCN(c2nsc3ccccc23)C1` (stereo not given), the inhibition was 33.5%.
